# Experimental data as given in PubChem BioAssay (Tox21).
# Records with an inconclusive call do not appear. Calls of active or inactive are those of the source. The call rests on the fitted dose curve.
# Test system: not listed separately
# Experiment: qHTS assay to identify small molecule agonists or antagonists of the thyroid stimulating hormone receptor (TSHR) signaling pathway - wild type cell line counter screen (AID 1259384)
# Details: HEK293 wild type, cAMP HTRF counter-screen; series mostly up to 92.4 µM
# Outline: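 Wild-type Hek293 cells, 800/well, 18 h at 37C, then compound with Ro20-1724 for 30 min RT. cAMP by HTRF (cAMP-d2/anti-cAMP cryptate), 1 h RT, fluorescence read. 15 concentrations, triplicates.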
row,SMILES,outcome
1,CCOC(=S)S,inactive
2,COP(=S)(OC)Oc1ccc([N+](=O)[O-])cc1,inactive
3,N[C@@H](Cc1ccc(N(CCCl)CCCl)cc1)C(=O)O,inactive
4,Nn1cnnc1,inactive
5,CC(C)(OOC(C)(C)c1ccccc1)c1ccccc1,inactive
6,Nc1ccc(-c2ccccc2)cc1,inactive
7,CCCCNC(=O)n1c(NC(=O)OC)nc2ccccc21,inactive
8,O=C(Nc1ccc(Br)cc1)c1cc(Br)cc(Br)c1O,inactive
9,CCOC(=O)C(C)OC(=O)c1cc(Oc2ccc(C(F)(F)F)cc2Cl)ccc1[N+](=O)[O-] (stereo not given),inactive

# Target: Thyrotropin receptor (Homo sapiens) (UniProt P16473)
# Experiment: qHTS assay to identify small molecule antagonists of the thyroid stimulating hormone receptor (TSHR) signaling pathway (AID 1259385); further: nearly all actives have a fitted effect of over 20% in size
# Details: TSHR-HEK293 cAMP HTRF, TSH-stimulated antagonist mode; series mostly up to 92.4 µM
# Outline: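 TSHR-HEK293 cells (800/well) plated 18 h, then compounds with Ro20-1724 and TSH at 1.5 ng/mL final, 30 min at room temperature. cAMP quantified by HTRF (cAMP-d2/anti-cAMP-cryptate, 1 h); 15 concentrations in triplicate.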
# Chain of Thyrotropin receptor (Homo sapiens) (P16473 whole entry, looked up): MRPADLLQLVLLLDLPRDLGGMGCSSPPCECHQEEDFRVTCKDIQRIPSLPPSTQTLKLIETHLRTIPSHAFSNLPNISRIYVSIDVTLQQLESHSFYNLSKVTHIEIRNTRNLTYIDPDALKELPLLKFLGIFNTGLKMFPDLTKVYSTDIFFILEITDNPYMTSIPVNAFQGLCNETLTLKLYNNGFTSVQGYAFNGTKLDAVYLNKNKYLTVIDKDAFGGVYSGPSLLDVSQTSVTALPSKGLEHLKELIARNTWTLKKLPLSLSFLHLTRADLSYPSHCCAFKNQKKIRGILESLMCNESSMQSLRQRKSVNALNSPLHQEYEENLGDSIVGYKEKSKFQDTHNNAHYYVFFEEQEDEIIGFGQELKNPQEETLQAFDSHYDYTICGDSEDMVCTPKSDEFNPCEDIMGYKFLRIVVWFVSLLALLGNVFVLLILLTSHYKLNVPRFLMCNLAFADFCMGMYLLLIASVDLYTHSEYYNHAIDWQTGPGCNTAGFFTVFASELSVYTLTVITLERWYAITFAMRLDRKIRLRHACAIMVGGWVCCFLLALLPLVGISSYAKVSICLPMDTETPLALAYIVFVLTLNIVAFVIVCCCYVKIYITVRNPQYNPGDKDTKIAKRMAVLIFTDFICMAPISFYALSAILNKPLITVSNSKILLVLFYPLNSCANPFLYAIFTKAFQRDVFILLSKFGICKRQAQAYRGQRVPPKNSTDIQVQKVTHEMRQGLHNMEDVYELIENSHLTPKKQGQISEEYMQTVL
row,SMILES,outcome
1,Cc1cc(Cl)ccc1OCCCC(=O)O,inactive
2,O=P(Oc1ccccc1)(Oc1ccccc1)Oc1ccccc1,inactive
3,CC(C)Oc1cc(-n2nc(C(C)(C)C)oc2=O)c(Cl)cc1Cl,inactive
4,ClC1C(Cl)C(Cl)C(Cl)C(Cl)C1Cl (stereo not given),inactive
5,CCOc1cc(Oc2ccc(C(F)(F)F)cc2Cl)ccc1[N+](=O)[O-],inactive
6,C=C(C)C(=O)OCC1CO1 (stereo not given),inactive
7,C#CCOS(=O)OC1CCCCC1Oc1ccc(C(C)(C)C)cc1 (stereo not given),inactive
8,Cc1cccc(N)c1N,inactive
9,N#CC(Br)Br,inactive
10,CCC(C)(C)c1ccc(O)cc1,inactive
11,O=C1C=CC(=O)C=C1,inactive
12,NNC(=S)NN,inactive
13,O=[N+]([O-])c1cccc2ccccc12,inactive
14,O=[N+]([O-])c1ccc(O)c([N+](=O)[O-])c1,inactive
15,CCC(CC)Nc1c([N+](=O)[O-])cc(C)c(C)c1[N+](=O)[O-],inactive
16,CN(C)c1ccc(C(=O)c2ccc(N(C)C)cc2)cc1,inactive

row,SMILES,outcome
1,CCCCN(CCCC)N=O,inactive
2,O=C(O)C(F)(F)C(F)(F)C(F)(F)C(F)(F)C(F)(F)C(F)(F)C(F)(F)F,inactive
3,CCC(C)c1cc([N+](=O)[O-])cc([N+](=O)[O-])c1O (stereo not given),inactive
4,Cc1ccc2c(c1N)C(=O)c1ccccc1C2=O,inactive
5,CN(C)C(=O)Nc1ccc(Cl)cc1,inactive
6,CCOCN(C(=O)CCl)c1c(C)cccc1CC,inactive
7,CCOC(=S)S,inactive
8,COP(=S)(OC)Oc1ccc([N+](=O)[O-])cc1,inactive
9,N[C@@H](Cc1ccc(N(CCCl)CCCl)cc1)C(=O)O,inactive
10,Nn1cnnc1,inactive
11,CC(C)(OOC(C)(C)c1ccccc1)c1ccccc1,inactive
12,Nc1ccc(-c2ccccc2)cc1,inactive
13,CCCCNC(=O)n1c(NC(=O)OC)nc2ccccc21,inactive
14,O=C(Nc1ccc(Br)cc1)c1cc(Br)cc(Br)c1O,inactive
15,CCOC(=O)C(C)OC(=O)c1cc(Oc2ccc(C(F)(F)F)cc2Cl)ccc1[N+](=O)[O-] (stereo not given),inactive
